Results reported in the supplement of paper PMC10849652.
About 8,800 targets were measured; listed, in parts, are those with a hit and a random draw of the rest. About 0.5% of all pairs of compound and target were hits. A number with no mark means an inactive call.

How the values were obtained:
Test in all cases: log2 fold change, soluble protein after heating vs DMSO (PISA); higher = thermal stabilisation; K562 lysate, 10 uM; active = over 0.2 and 3.5 SD of the protein, either way, in both replicates (recomputed)
nilotinib = compound: Cc1cn(-c2cc(NC(=O)c3ccc(C)c(Nc4nccc(-c5cccnc5)n4)c3)cc(C(F)(F)F)c2)cn1 [nilotinib]
How it was run: (§1)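 Thermal stability, expressed as log-two fold change relative to solvent controls, is given from duplicates. Crude K562 extract in PBS pH 7.4 with 1 mM MgCl2, at 1 mg/mL protein, was treated with 10 μM compound for 30 min and heated in aliquots for 3 min across 48°C-58°C. After pooling, adjustment to 0.5% NP-40 at 4°C and centrifugation at 21,000xg for 90 min, supernatant protein was measured by TMTpro 16plex LC-MS/MS with channel sums equalised.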

[1] = compound: Cc1nc(Nc2n[nH]c3c2CN(C(=O)N[C@H](CN(C)C)c2ccccc2)C3(C)C)c2sccc2n1
How it was run: as §1

dasatinib = compound: Cc1nc(Nc2ncc(C(=O)Nc3c(C)cccc3Cl)s2)cc(N2CCN(CCO)CC2)n1 [dasatinib]
How it was run: as §1

[2] = compound: Cc1ncc(-c2ccnc(Nc3ccc(S(C)(=O)=O)cc3)n2)n1C(C)C
How it was run: as §1

[3] = compound: Cn1cc(-c2ccc3c(c2)CCN3C(=O)Cc2cccc(C(F)(F)F)c2)c2c(N)ncnc21
How it was run: as §1

quisinostat = compound: Cn1cc(CNCC2CCN(c3ncc(C(=O)NO)cn3)CC2)c2ccccc21 [quisinostat]
How it was run: as §1

tipifarnib = compound: Cn1cncc1[C@@](N)(c1ccc(Cl)cc1)c1ccc2c(c1)c(-c1cccc(Cl)c1)cc(=O)n2C [tipifarnib]
How it was run: as §1

[4] = compound: NC(=O)Nc1cc(-c2cccc(F)c2)sc1C(=O)N[C@H]1CCCNC1
How it was run: as §1

[5] = compound: NC(=O)c1cnc(N[C@@H]2CCCC[C@@H]2N)nc1Nc1cccc(-n2nccn2)c1
How it was run: as §1

[6] = compound: NC1(c2ccc(-c3nc4ccn5c(=O)[nH]nc5c4cc3-c3ccccc3)cc2)CCC1
How it was run: as §1

[7] = compound: NCC(=O)Nc1ccc(-n2nc(C(F)(F)F)cc2-c2ccc3c(ccc4ccccc43)c2)cc1
How it was run: as §1

vorinostat = compound: O=C(CCCCCCC(=O)Nc1ccccc1)NO [vorinostat]
How it was run: as §1

silmitasertib = compound: O=C(O)c1ccc2c(c1)nc(Nc1cccc(Cl)c1)c1ccncc12 [silmitasertib]
How it was run: as §1

[8] = compound: O=C1NC(=O)C(c2cnc3ccccn23)=C1c1cn2c3c(cc(F)cc13)CN(C(=O)N1CCCCC1)CC2
How it was run: as §1

entospletinib = compound: c1cn2cc(-c3ccc4cn[nH]c4c3)nc(Nc3ccc(N4CCOCC4)cc3)c2n1 [entospletinib]
How it was run: as §1

Chain of UniProt P55210 (P55210 whole entry, looked up): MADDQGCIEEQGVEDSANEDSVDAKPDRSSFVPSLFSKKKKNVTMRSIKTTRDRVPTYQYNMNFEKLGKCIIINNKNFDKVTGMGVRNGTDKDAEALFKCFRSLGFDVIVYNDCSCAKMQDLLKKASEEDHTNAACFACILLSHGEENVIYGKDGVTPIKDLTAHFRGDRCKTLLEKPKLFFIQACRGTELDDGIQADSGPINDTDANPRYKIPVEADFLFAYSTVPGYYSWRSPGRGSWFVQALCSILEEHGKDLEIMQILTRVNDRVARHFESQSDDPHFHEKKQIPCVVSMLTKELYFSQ
Chain of UniProt O43861 (O43861 whole entry, looked up): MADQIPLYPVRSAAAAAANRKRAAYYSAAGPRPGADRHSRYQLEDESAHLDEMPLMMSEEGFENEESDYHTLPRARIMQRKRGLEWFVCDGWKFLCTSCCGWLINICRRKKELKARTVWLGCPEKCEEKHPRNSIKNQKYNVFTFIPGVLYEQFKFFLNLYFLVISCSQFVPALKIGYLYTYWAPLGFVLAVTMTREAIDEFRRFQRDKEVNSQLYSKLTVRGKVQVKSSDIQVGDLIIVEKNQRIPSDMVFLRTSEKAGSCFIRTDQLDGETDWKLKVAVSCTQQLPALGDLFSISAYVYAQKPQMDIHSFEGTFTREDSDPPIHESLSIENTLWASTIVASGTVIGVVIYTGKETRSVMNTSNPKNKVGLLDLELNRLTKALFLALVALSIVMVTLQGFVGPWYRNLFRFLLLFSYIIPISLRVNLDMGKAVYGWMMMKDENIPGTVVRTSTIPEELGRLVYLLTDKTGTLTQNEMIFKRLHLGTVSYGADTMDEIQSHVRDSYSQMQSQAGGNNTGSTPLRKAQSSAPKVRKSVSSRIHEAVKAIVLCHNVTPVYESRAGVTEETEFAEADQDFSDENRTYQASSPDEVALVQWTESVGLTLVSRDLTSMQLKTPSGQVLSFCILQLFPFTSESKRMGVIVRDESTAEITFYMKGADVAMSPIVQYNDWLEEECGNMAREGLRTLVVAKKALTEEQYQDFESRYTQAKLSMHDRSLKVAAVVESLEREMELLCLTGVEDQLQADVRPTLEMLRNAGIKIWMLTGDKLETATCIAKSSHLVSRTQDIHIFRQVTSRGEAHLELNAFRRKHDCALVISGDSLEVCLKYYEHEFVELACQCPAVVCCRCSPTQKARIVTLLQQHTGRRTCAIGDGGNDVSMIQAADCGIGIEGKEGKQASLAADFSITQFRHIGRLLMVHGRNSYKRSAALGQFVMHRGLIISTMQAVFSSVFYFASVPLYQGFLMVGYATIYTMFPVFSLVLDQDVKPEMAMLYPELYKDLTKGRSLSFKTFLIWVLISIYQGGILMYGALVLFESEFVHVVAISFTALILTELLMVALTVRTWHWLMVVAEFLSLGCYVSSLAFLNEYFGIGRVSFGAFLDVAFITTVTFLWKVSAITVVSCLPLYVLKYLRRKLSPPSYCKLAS
Chain of UniProt P33681 (P33681 whole entry, looked up): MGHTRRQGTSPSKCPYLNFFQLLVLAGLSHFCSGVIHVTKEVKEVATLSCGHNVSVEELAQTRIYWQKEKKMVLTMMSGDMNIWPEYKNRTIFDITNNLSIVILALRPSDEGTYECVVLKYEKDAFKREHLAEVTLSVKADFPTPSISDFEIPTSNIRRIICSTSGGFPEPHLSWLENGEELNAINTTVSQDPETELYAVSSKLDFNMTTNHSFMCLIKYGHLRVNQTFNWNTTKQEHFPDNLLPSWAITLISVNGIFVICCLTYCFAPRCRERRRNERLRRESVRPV
Chain of UniProt O95429 (O95429 whole entry, looked up): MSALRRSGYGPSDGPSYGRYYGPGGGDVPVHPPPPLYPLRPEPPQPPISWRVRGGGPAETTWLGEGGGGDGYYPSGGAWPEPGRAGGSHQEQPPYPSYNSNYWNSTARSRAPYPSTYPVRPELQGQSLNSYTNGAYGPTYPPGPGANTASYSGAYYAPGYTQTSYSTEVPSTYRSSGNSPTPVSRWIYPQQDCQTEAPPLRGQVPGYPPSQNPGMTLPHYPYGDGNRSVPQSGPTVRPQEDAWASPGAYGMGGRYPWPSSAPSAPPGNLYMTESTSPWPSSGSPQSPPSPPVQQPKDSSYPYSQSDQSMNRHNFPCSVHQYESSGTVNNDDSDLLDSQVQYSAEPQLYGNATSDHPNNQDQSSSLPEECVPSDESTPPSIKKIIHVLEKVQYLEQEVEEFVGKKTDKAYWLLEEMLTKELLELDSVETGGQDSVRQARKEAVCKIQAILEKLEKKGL
Chain of UniProt Q15059 (Q15059 whole entry, looked up): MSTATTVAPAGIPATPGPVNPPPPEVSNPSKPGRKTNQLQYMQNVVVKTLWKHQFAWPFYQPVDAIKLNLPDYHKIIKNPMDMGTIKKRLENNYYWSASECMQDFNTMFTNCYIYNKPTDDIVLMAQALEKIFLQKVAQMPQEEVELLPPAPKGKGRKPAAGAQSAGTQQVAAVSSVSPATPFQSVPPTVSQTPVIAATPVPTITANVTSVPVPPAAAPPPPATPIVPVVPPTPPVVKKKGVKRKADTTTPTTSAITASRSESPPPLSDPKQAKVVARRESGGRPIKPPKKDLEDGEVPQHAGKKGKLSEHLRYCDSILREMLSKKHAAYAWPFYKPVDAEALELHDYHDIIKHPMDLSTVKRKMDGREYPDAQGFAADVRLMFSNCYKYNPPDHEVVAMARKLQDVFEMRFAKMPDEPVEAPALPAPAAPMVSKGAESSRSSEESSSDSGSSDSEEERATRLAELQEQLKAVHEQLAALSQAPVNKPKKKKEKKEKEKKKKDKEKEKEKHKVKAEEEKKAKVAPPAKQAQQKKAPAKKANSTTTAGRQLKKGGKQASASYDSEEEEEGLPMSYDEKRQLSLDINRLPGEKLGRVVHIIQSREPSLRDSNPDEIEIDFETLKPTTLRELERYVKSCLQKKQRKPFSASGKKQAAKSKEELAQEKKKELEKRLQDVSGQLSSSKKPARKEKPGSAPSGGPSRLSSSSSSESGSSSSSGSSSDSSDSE
Chain of UniProt Q9Y4P1 (Q9Y4P1 whole entry, looked up): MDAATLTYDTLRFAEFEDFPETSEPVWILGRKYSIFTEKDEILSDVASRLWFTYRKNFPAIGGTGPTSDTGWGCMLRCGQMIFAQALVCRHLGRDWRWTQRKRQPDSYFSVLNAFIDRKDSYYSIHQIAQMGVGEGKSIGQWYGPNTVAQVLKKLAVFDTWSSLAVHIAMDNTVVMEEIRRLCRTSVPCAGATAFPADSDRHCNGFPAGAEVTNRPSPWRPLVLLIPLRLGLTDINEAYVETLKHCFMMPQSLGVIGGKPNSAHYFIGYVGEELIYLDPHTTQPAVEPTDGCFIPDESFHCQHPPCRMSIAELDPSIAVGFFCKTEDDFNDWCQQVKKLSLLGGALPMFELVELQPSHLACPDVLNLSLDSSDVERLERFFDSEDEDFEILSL
Chain of UniProt Q86WJ1 (Q86WJ1 whole entry, looked up): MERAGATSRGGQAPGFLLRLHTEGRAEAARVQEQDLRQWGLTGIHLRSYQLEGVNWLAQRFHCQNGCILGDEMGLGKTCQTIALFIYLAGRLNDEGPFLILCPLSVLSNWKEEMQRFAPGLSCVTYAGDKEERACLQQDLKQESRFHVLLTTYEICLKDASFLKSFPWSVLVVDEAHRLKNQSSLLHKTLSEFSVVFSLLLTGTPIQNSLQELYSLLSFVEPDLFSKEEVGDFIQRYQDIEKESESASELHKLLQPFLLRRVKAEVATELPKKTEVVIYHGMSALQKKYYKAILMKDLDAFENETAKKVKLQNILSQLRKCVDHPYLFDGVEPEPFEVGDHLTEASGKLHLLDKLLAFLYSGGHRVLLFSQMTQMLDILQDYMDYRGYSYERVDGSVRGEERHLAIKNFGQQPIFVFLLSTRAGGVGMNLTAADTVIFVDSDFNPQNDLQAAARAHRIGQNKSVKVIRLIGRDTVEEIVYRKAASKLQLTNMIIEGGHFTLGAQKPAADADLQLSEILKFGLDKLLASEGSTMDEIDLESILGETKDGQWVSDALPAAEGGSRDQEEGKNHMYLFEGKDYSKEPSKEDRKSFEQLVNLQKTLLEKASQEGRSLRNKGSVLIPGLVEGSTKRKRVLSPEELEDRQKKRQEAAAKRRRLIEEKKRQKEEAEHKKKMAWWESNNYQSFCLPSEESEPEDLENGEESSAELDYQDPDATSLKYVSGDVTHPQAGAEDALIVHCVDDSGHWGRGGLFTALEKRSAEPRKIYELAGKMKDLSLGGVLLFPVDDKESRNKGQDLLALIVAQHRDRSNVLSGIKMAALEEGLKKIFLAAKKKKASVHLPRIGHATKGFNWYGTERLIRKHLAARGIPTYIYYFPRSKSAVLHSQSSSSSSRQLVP
Chain of UniProt P45973 (P45973 whole entry, looked up): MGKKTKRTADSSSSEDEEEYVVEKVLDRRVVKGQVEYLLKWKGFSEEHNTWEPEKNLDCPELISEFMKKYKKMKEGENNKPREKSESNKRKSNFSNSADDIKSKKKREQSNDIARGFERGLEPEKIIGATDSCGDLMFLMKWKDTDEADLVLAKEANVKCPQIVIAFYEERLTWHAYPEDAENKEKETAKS
Chain of UniProt Q9BRD0 (Q9BRD0 whole entry, looked up): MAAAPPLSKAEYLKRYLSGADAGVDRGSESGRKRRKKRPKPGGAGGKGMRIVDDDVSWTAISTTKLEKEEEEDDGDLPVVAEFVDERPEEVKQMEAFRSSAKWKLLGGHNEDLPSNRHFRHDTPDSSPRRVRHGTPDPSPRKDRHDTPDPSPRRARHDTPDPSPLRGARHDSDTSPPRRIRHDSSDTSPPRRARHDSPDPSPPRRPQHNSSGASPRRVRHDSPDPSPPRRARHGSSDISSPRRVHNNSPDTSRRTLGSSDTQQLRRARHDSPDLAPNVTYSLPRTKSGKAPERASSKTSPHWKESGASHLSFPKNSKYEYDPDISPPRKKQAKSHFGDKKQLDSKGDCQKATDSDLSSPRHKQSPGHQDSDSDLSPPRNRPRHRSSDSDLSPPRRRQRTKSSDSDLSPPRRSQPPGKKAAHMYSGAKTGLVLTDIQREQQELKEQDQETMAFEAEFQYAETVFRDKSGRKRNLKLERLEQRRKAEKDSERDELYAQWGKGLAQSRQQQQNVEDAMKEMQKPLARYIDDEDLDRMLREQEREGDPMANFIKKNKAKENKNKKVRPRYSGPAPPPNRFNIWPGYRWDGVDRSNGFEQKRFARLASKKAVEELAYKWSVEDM

| Target | log2 fold change (nilotinib) | log2 fold change [1] | log2 fold change (dasatinib) | log2 fold change [2] | log2 fold change [3] | log2 fold change (quisinostat) | log2 fold change (tipifarnib) | log2 fold change [4] | log2 fold change [5] | log2 fold change [6] | log2 fold change [7] | log2 fold change (vorinostat) | log2 fold change (silmitasertib) | log2 fold change [8] | log2 fold change (entospletinib) |
| --- | --- | --- | --- | --- | --- | --- | --- | --- | --- | --- | --- | --- | --- | --- | --- |
| BAG4 (UniProt O95429) | -0.154 | -0.039 | 0.027 | 0.014 | 0.015 | 0.019 | -0.011 | 0.01 | 0.018 | 0.038 | -0.013 | 0.03 | -0.067 | -0.025 | 0.007 |
| ATG4B (UniProt Q9Y4P1) | 0.045 | 0.001 | -0.049 | 0.008 | 0.044 | -0.055 | -0.019 | 0.024 | -0.05 | 0.005 | -0.009 | -0.274 (active) | 0.043 | -0.014 | 0.021 |
| BRD3 (UniProt Q15059) | -0.069 | 0.074 | -0.011 | 0.025 | -0.018 | 0.013 | 0.013 | 0.066 | -0.024 | -0.185 | 0.052 | -0.117 | -0.146 | 0.021 | -0.018 |
| CASP3 (UniProt P42574) | 0.032 | -0.024 | 0.053 | 0.023 | 0.008 | -0.029 | -0.033 | 0 | -0.01 | 0.022 | -0.031 | 0.058 | -0.02 | 0.007 | -0.027 |
| CCAR2 (UniProt Q8N163) | -0.001 | -0.016 | -0.069 | -0.017 | 0.018 | -0.033 | -0.013 | 0.027 | 0.014 | -0.007 | 0.01 | -0.399 (active) | 0.002 | -0.02 | 0.02 |
| CCDC25 (UniProt Q86WR0) | 0.016 | -0.023 | -0.043 | -0.021 | -0.013 | -0.039 | 0.002 | 0 | 0.024 | -0.031 | 0.025 | 0.025 | -0.032 | -0.011 | 0.009 |
| ATP9B (UniProt O43861) | 0.05 | 0.164 | -0.04 | -0.069 | -0.049 | 0.009 | -0.08 | -0.021 | 0.107 | 0.064 | 0.013 | 0.012 | 0.005 | -0.045 | 0 |
| CHAC2 (UniProt Q8WUX2) | 0.004 | 0.043 | -0.022 | -0.024 | 0.036 | -0.066 | 0.041 | 0.019 | 0.017 | -0.027 | -0.158 | 0.066 | -0.02 | -0.012 | -0.052 |
| CBX5 (UniProt P45973) | 0.014 | 0.011 | 0.028 | 0.052 | -0.017 | -0.09 | -0.024 | 0.014 | -0.004 | 0.007 | 0.033 | -0.062 | -0.005 | -0.048 | 0.014 |
| ATP2B4 (UniProt P23634) | -0.05 | 0.098 | -0.031 | 0.003 | 0.021 | 0.164 | -0.028 | -0.019 | 0.019 | 0.008 | -0.026 | -0.042 | -0.003 | -0.079 | -0.042 |
| BET1 (UniProt O15155) | 0.038 | 0.052 | -0.015 | -0.011 | 0 | 0.023 | -0.063 | -0.005 | -0.057 | -0.005 | 0.015 | -0.042 | -0.008 | -0.01 | 0.035 |
| CDKN1C (UniProt P49918) | -0.054 | -0.035 | 0.083 | 0.094 | 0.055 | 0.091 | 0.037 | -0.091 | -0.101 | 0.04 | 0.124 | 0.058 | -0.029 | 0.134 | 0.048 |
| BTAF1 (UniProt O14981) | -0.005 | 0.018 | -0.028 | 0.007 | 0.008 | -0.015 | -0.011 | 0.033 | 0.016 | 0.004 | 0.01 | -0.45 (active) | 0.003 | -0.008 | -0.031 |
| CHD1L (UniProt Q86WJ1) | -0.01 | -0.012 | -0.024 | 0 | 0.024 | -0.114 | 0.032 | 0.111 | 0.028 | -0.039 | 0.01 | -0.277 (active) | 0.015 | 0.164 | 0.046 |
| CD80 (UniProt P33681) | 0.259 | -0.065 | -0.015 | -0.333 | 0.039 | 0.025 | 0.023 | -0.002 | 0.086 | -0.03 | 0.018 | -0.028 | -0.067 | -0.066 | -0.162 |
| ATG10 (UniProt Q9H0Y0) | -0.064 | 0.026 | 0.043 | -0.16 | -0.068 | 0.015 | 0.125 | -0.01 |  | 0.016 | -0.032 | -0.242 (active) | 0.049 | -0.023 | 0.034 |
| BUD13 (UniProt Q9BRD0) | -0.036 | 0.111 | -0.094 | 0 | 0.019 | -0.044 | 0.028 | -0.014 |  | -0.019 |  | 0.136 | 0.054 | 0.036 | -0.046 |
| CASP7 isoform 3 (UniProt P55210) | -0.042 | 0.01 | -0.091 | 0.05 | 0.226 | -0.016 | 0.049 | 0.022 | 0.106 | 0.063 |  | -0.254 | 0.113 | 0.01 | 0.063 |
